Source: PubChem (The Scripps Research Institute Molecular Screening Center)
hgDAF-12 ag – H. glycines DAF-12 receptor agonists, primary screen, cell-based, luminescence, HEK293, GAL4 fusion, UAS-luciferase; activation, % at 6.8 µM; HEK293 GAL4-hgDAF12 UAS-luciferase reporter, agonist luminescence; normalized to butyrate control; Nuclear hormone receptor DAF-12 (Heterodera glycines), GAL4 fusion; 1.8% of 370,000 active;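 active means activation above a cutoff set at the mean of all screened compounds plus 3 SD, cut at about 10% in these data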
DAX1 inh-1 – DAX1 (NR0B1) inhibitors, primary screen, cell-based, HEK293, Gal4-DAX1, luciferase luminescence; Nuclear receptor subfamily 0 group B member 1 (Homo sapiens), P51843; HEK293 Gal4-DAX1 luciferase reporter; inhibition, % at 6.75 µM; 0.99% of 340,000 active;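 active means inhibition above the mean over all tested compounds plus 3 SD, cut at about 4.2% in these data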;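 further: inhibition shows as a rise in luminescence from relieved DAX1 repression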
Target sequence (P51843 207-470 limits assumed): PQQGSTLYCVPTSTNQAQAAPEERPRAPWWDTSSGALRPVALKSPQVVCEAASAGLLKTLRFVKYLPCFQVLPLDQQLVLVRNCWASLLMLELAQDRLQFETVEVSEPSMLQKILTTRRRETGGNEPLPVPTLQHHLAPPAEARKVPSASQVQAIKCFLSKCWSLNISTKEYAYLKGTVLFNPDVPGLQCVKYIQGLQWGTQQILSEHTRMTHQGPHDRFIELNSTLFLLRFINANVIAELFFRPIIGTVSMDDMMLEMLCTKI
DAX1 inh-2 – DAX1 (NR0B1) inhibitors on StAR promoter, primary screen, cell-based, luminescence, SF-1 (NR5A1), full-length DAX-1. 1.1% of 370,000 active. inhibition, % at 6.8 µM. AID 652010, 2013. HEK293T StAR-luciferase reporter, SF-1/DAX-1 repression relief;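 active means inhibition above the mean over all tested compounds plus 3 SD, cut at about 3.6% in these data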;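 further: higher inhibition means more luminescence from relief of DAX-1 repression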
hcDAF-12 act – H. contortus DAF-12 nuclear receptor activators, primary screen, cell-based, luminescence, HEK293, lit1-tk-luc reporter; 1.4% of 370,000 active; HEK293 hcDAF-12 lit1-tk-luc reporter; 0% DMSO, 100% Δ7-dafachronic acid; activation, % at 6.8 µM;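 active means activation above the mean of all tested compounds plus 3 SD, cut at about 5.5% in these data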
ssDAF-12 act – S. stercoralis DAF-12 nuclear receptor activators, primary screen, cell-based, luminescence, HEK293, GRIP1 co-expression, lit1-tk-luc; Nuclear hormone receptor DAF-12 (Strongyloides stercoralis); HEK293 ssDAF-12/GRIP1 lit1-tk-luc reporter; % of 3 µM dafachronic acid response; activation, % at 6.8 µM; 1% of 370,000 active; AID 652126, 2013;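 active means activation above the mean over all tested compounds plus 3 SD, cut at about 0.9% in these data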
SMARCA2 activ – SMARCA2 (BRM) function activators, primary screen, cell-based, luminescence, high throughput | activation, % at 9.1 µM | MG213 cells, MMTV-luciferase reporter, dexamethasone, overnight | 1% of 370,000 active | AID 652017, 2013; in the data active means activation above about 7.8%
Hits are given with their value; i = inactive; nt = no result given. An excerpt weighted towards active compounds, which were near 4.8% of everything screened.

SMILES	hgDAF-12 ag	DAX1 inh-1	DAX1 inh-2	hcDAF-12 act	ssDAF-12 act	SMARCA2 activ
Cc1ccc(SCCC(=O)N2CCC(C)CC2)cc1	i	5.7	i	i	i	i
Cc1ccc(C(=O)C(C)OC(=O)c2ccc(Cl)nc2)cc1 (stereo unspecified)	i	i	i	i	i	i
COc1ccc(-n2c(SCC(=O)Nc3ccc(S(=O)(=O)Nc4cc(C)nc(C)n4)cc3)nnc2-c2ccco2)cc1	i	nt	i	i	i	i
COC(=O)[C@@H](Cc1ccccc1)N[C@H](/C=C/c1ccccc1)[C@@H](O)Cc1ccccc1	i	nt	i	i	i	i
Clc1ccc(/C=N/Nc2ncnc3nc[nH]c23)cc1	i	4.9	i	i	i	i
O=C(O)C1=C[C@@H](c2ccc3c(c2)OCO3)C[C@@H](OCc2ccc(CO)cc2)O1	i	i	i	i	i	i
O=C(NC1CCCCC1)c1ccc([N+](=O)[O-])cc1	i	i	3.7	i	i	i
CC(=O)Nc1cc(-c2cccc(C(=O)NCCN(C)C)c2)cn2c(-c3ccccc3)cnc12	i	nt	i	i	i	i
COC(=O)[C@]12C[C@H](CC(=O)NCc3ccccc3)C(=O)N(CCC3=CCCCC3)C1=C[C@H](C1CCCC1)O[C@@H]2C	i	nt	i	i	i	i
CC(C)CNc1cccc2c1S(=O)(=O)N(Cc1cn(Cc3ccc(F)cc3)nn1)Cc1ccccc1O2	i	nt	i	i	i	i
CCOC(=O)CN1C(=O)S/C(=C/c2ccc(O)c([N+](=O)[O-])c2)C1=O	i	5.9	i	i	i	i
COc1ccccc1N(C)S(=O)(=O)c1ccc(C(=O)NCc2ccccc2CN2CCCC2)cc1	i	i	4.2	i	i	i
N#Cc1cc2cc3c(cc2nc1SCC(=O)N1CCOCC1)OCO3	i	6.6	i	i	i	i
CCOC(=O)CC(=O)CSc1nc2ccc(OC)cc2cc1C	i	i	i	i	1.7	i
Cc1nn(C)c(C(=O)N2CCc3ccccc32)c1Br	i	i	i	i	i	i
COc1ccc(CCNC(=O)CSc2ncc(C(=O)Nc3ccccc3)c(=O)n2C)cc1	i	i	i	i	i	i
COC(=O)c1cn[nH]c1NC(=S)Nc1ccc(Cl)c(Cl)c1	i	i	i	i	i	i
CCN(CC)S(=O)(=O)c1ccc(NN)nc1	i	i	i	i	1.4	i
Cc1cc(C)nc(SCc2cn3ccccc3n2)n1	i	i	i	i	i	i
[O-][N+](=C(c1ccccc1)c1ccccc1)c1ccccc1	i	i	i	i	0.9	i
C#CCN1C(=O)[C@@](O)(c2cccn2C)c2cc(F)ccc21	i	nt	i	i	i	i
COc1ccccc1NC(=O)Nc1ccc2c(c1)OCCO2	13	8.0	i	i	i	i
COP(=O)(OC)C(Cc1ccccc1)NC(=O)CNC(=O)OCc1ccccc1 (stereo unspecified)	i	nt	i	i	i	i
CCCC[C@H](C(=O)N(C)c1cccc(OC)c1)[C@@H](O)c1ccc(C(C)=O)cc1	i	nt	i	i	i	i
O=C(Cn1cc2c(n1)CCCC2)N1CCc2ccccc21	i	4.5	i	i	i	i
SMILES	hgDAF-12 ag	DAX1 inh-1	DAX1 inh-2	hcDAF-12 act	ssDAF-12 act	SMARCA2 activ
COc1ccc(NS(=O)(=O)NC(=O)c2c[nH]c3ccccc23)cc1	i	i	i	5.8	i	i
Fc1ccccc1N1CCN(C2CCN(Cc3c[nH]c4ccccc34)CC2)CC1	i	i	i	i	1.3	i
CCOC(=O)c1c(CC(C)C)csc1/N=C/C1C(=O)CC(C)(C)CC1=O	i	5.5	i	i	i	i
CCCCc1cc(=O)oc2cc(OCC(=O)Nc3ccccn3)ccc12	i	i	4.3	i	i	i
CC(C)C[C@H]1COc2cc(N3CCCC3)ccc2S(=O)(=O)N1C	i	nt	i	i	i	i
N/C(=N\OC(=O)Cc1cccs1)c1ccc([N+](=O)[O-])cc1	11.2	i	i	i	i	i
COC(=O)[C@]12C[C@H](CC(=O)N3CCCC3)C(=O)N(Cc3cccc4ccccc34)C1=C[C@H](C1CCCC1)O[C@@H]2C	i	nt	i	i	i	i
N#Cc1cc(Nc2c(N)nc[nH]c2=O)c([N+](=O)[O-])cc1C#N	i	i	i	6.0	i	i
O=C(C1CC1)C1(C(=O)N2CCOCC2)CC(c2ccccn2)=NO1 (stereo unspecified)	i	nt	i	i	i	i
CC1CCN(CC(=O)NC2CCCCC2)CC1	i	4.3	i	i	i	i
CC(=C/c1ccccc1)/C=N/n1c(-c2ccncc2)n[nH]c1=S	i	i	i	i	i	i
CCOc1ccc2nc(N3C(=O)C(O)=C(C(=O)c4ccco4)C3c3ccco3)sc2c1 (stereo unspecified)	i	i	i	i	i	7.9
CC(C)(C)OC(=O)NCCc1ccccc1/C=C/S(=O)(=O)NCc1ccccc1	i	nt	i	i	i	i
O=C(Nc1ccc(Br)cc1)OCCCN1CCC2(CCCCC2)C1=O	i	nt	i	i	i	i
COC(=O)[C@]12C[C@H](CC(=O)N3CCSCC3)C(=O)N(Cc3cccc4ccccc34)C1=C[C@H](C1CCCC1)O[C@@H]2C	i	nt	i	i	i	i
COc1ccc(C(CC(=O)c2ccc(C)cc2)Sc2ccccc2N)cc1 (stereo unspecified)	i	i	i	5.7	i	i
COc1ccc(CN(CCN2CCOCC2)C(=O)c2ccc(F)cc2F)cc1OC	i	nt	i	i	i	i
O=C(N/N=C/c1ccc([N+](=O)[O-])o1)c1ccc2c(c1)OCO2	i	i	i	i	i	i
CN1OC[C@@H]2CN(CC3CCCCC3)[C@H](c3ccc(-c4ccc(C#N)cc4)cc3)C[C@@H]21	i	nt	i	i	i	i
O=C(c1ccco1)N1CCN(c2nc3ccsc3c(=O)s2)CC1	i	5.1	i	i	i	i
CC(=O)Nc1ccc(OCC(C)CN2CCC(C(O)(c3ccccc3)c3ccccc3)CC2)cc1 (stereo unspecified)	i	nt	i	i	i	i
O=C(C[n+]1ccc2ccccc2c1)c1ccccc1	i	4.8	i	i	i	i
COCCNC(=O)CN1CCOc2ccccc21	i	i	i	i	i	i
Cn1c(NC(=O)/C=C\c2ccccc2)cc(=O)n(C)c1=O	i	4.6	i	i	1.1	i
C[C@H]1[C@H](C)CC[C@]2(C(=O)O)CC[C@]3(C)C(=CC[C@@H]4[C@@]5(C)CC[C@H](O)C(C)(C)[C@@H]5CC[C@]43C)[C@H]12	i	i	i	i	i	i
CN1CCN(C(=S)NCCc2ccccc2)CC1	12.9	i	i	i	i	i
